EPAC2 ag = qHTS for Agonist of cAMP-regulated guanine nucleotide exchange factor 4 (EPAC2): primary screen; EPAC2 activation, biochemical qHTS; response scale: 100% = 6.5 mM cAMP response; AID 720711, 2013; Potency, µM (series often up to 154 µM), inactives show top-dose activation, usual class: activators; hit rate 0.079% among 360,000; Rap guanine nucleotide exchange factor 4 (Homo sapiens), Q8WZA2; note: potency is the fitted concentration of half-maximal effect; nearly all actives have a fitted effect of over 50% in size
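In this primary screen, activation is scored as increased exchange of BODIPY-GDP from Rap1B by 100 nM EPAC2, with 50 uM GDP as competitor. Signal is normalized to the 6.5 mM cAMP agonist control.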
EPAC1 ag = qHTS for Agonist of cAMP-regulated guanine nucleotide exchange factor 3 (EPAC1): primary screen; AID 720707, 2013; Potency, µM (highest dose often 154 µM), for inactives: at the highest dose activation, most hits filed as activators; EPAC1 agonist qHTS, biochemical assay; response scale: 100% = response to 6.5 mM cAMP; hit rate 0.073% among 360,000; note: potency is the fitted concentration of half-maximal effect; nearly all actives have a fitted effect of over 60% in size
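Fluorescent GDP-exchange assay: 100 nM EPAC1 with 250 nM Rap1B preloaded with BODIPY-GDP and 50 uM GDP; compounds tested as concentration series, 5 min at room temperature, then read every 5 min for 30 min (ex 480/em 540 nm); normalized to 6.5 mM cAMP.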
EPAC1 antag = qHTS for Antagonist of cAMP-regulated guanine nucleotide exchange factor 3 (EPAC1): primary screen; Potency, µM (series often up to 115 µM), inactives show at the top dose activity change, negative = inhibition, most hits filed as inhibitors; EPAC1 GEF assay, Rap1b-BODIPY-GDP exchange fluorescence; AID 720709, 2013; hit rate 0.14% among 360,000; Rap guanine nucleotide exchange factor 3 (Homo sapiens), O95398;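 note: potency is the fitted concentration of half-maximal effect; plate controls were vehicle for no effect and positive control for full effect; nearly all actives have a fitted effect of over 50% in size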
EPAC2 antagonist = qHTS for Antagonist of cAMP-regulated guanine nucleotide exchange factor 2 (EPAC2): primary screen; EPAC2 GEF exchange of Rap1B-BODIPY-GDP, fluorescence; Rap guanine nucleotide exchange factor 4 (Homo sapiens), Q8WZA2; hit rate 0.18% among 360,000; Potency, µM (doses to about 114 µM), without a hit: top-dose activity, negative = inhibition, actives largely listed as inhibitors; AID 720708, 2013; note: potency is the fitted concentration of half-maximal effect; % is set by controls: 0 for no effect and ±100 for the full control effect; nearly all actives have a fitted effect of over 45% in size
TRPML1 agonist = qHTS for Agonists of the Human Mucolipin Transient Receptor Potential 1 (TRPML1) | hit rate 0.12% among 410,000 | activation, % (test concentration not listed) | Mucolipin-1 (Homo sapiens), Q9GZU1 | TRPML1-expressing cells, Ca2+ dye fluorescence, FDSS; in the data active = activation above about 50%; inconclusive = mostly about 30% to 49%; note: 0% is about no effect
Target sequence (Q9GZU1 whole entry, looked up): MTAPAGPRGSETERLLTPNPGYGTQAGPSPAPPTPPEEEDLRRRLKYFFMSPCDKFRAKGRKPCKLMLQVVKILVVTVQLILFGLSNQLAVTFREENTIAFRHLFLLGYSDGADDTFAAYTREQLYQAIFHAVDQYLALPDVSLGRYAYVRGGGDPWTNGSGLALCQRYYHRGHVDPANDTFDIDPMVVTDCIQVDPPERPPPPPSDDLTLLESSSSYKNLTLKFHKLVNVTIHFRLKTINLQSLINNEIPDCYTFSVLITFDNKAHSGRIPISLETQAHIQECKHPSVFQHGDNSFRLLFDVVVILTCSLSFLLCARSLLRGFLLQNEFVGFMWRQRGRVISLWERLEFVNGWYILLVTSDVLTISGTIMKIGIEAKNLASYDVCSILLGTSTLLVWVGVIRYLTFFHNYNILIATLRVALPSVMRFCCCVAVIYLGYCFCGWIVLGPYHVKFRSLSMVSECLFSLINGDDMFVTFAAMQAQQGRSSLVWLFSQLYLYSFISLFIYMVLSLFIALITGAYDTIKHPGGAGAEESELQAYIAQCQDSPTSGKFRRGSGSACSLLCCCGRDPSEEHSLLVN
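Tetracycline-induced TRPML1-DL cells are seeded and incubated overnight before loading with a no-wash Ca2+ dye and quencher. Agonist activity is taken from the 110 s fluorescence read following compound pin-transfer on an FDSS, before EC80 54-4 challenge.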
TRPML1 blocker = qHTS for Inhibitors of the Human Mucolipin Transient Receptor Potential 1 (TRPML1) | activity change, negative = inhibition, % (no concentration beside the values) | TRPML1-inducible cells, Ca2+ dye fluorescence, FDSS; hits give low values; inhibition of EC80 agonist-evoked calcium signal | Mucolipin-1 (Homo sapiens), Q9GZU1 | hit rate 0.02% among 390,000; in the data active = activity change below about -50%; inconclusive = between about -30% and that limit;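 note: stimulus is agonist 54-4 at its EC80 concentration; % is set by controls: 0 for no effect and ±100 for the full control effect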
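TRPML1-DL cells, Tet-induced overnight (~16 h, 37 °C) at 1,500 cells/well, were loaded with Ca8 no-wash dye plus quencher for 45-90 min at room temperature. Compounds were pinned during FDSS kinetic reading; agonist 54-4 at EC80 (4 uM final) then added.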
* = called active by the depositor; i = inactive; ? = inconclusive; · = no result shown. Shown are actives, neighbours in structure and some others; about 0.4% of the full set was active somewhere. Unless noted, calls come from the whole dose curve; as a rule, active = well fitted curve in the direction sought with a large enough effect; inconclusive = small, poorly fitted or top-dose-only effect, or another doubt; inactive = no such curve, though single readings can be large; an effect the other way counts as inactive or inconclusive.

SMILES	EPAC2 ag	EPAC1 ag	EPAC1 antag	EPAC2 antagonist	TRPML1 agonist	TRPML1 blocker
CCOc1ccc2c(ccc(/C=C/c3cc(C)c4cccnc4c3O)[n+]2C)c1	?	63.1µM*	35.5µM*	39.8µM*	-0.3	-2.1
CN(C)c1ccc(C(=O)Oc2cc(O/N=[N+](\[O-])N(C)C)c([N+](=O)[O-])cc2[N+](=O)[O-])cc1	·	·	·	·	0.5	-9.6
CCCCc1c(-c2ccccc2F)ncn1CCc1ccccc1OC	16.5%	-7.3%	-14.5%	42.3µM*	3.2	·
COC(=O)c1cn(C(=O)c2cc(C)cc(C)c2)c2ccccc12	7.6%	9.9%	-19.0%	?	-0.7	-1.1
CC(=O)c1cccc(N=c2scc(-c3ccc(S(=O)(=O)N4CCOCC4)cc3)n2CCO)c1	12.6%	17.6%	-14.4%	-16.6%	0.6	-8.9
CCCN(CCC)c1ccc(/C=C/c2sc3ccccc3[n+]2CCCCI)cc1	·	·	·	·	18.2	·
Cc1cc(NC(=O)CSCC(=O)Nc2ccccc2Oc2ccccc2)no1	-3.2%	0.3%	-20.4%	-3.8%	1.0	53.9
O=C(Cc1ccc(OCC2CCCCC2)cc1)NO	·	·	·	·	-0.1	·
COc1cc2nc(N3CCCN(C)CC3)nc(NC3CCNCC3)c2cc1OC	·	·	·	·	-0.1	·
Cc1cnc2ccc3ccccc3c2c1C	·	·	·	·	-0.8	·
Cn1cccc1/C=C1\SC(=S)N(NC(=O)c2ccccc2Cl)C1=O	-146.9%	-165.8%	-12.8%	40.8%	0.1	4.4
Oc1ccc2ccccc2c1C=NC12CN3CCN(CN(C3)C1)C2	19.5%	15.9%	79.4µM*	?	-0.7	10.9
Cc1ccc(S(=O)(=O)Nc2cc(C(F)(F)F)ccc2N2CCOCC2)c(C)c1	-7.5%	8.3%	?	-26.9%	63.6*	1.3
Cc1c([N+](=O)[O-])cnc2ccccc12	·	·	·	·	-0.7	·
COc1cc(/C=C2\SC(=O)N(CC(=O)Nc3cccc(C)c3)C2=O)cc([N+](=O)[O-])c1O	-15.2%	7.2%	?	50.1µM*	3.2	11.5
COc1cc(N(C)C)c(OC)cc1/C=C1\Cc2ccccc2C1=O	·	·	·	·	78.2*	·
CC(C)(C)n1nnnc1C(c1cccs1)N(Cc1ccc(Cl)cc1)CC1CCCO1 (configuration not stated)	-4.3%	15.7%	-14.4%	-10.7%	66.1*	-18.5
COc1cc2nc(CCNCc3ccccc3)nc(NC3CCN(C)CC3)c2cc1OC	·	·	·	·	-0.4	·
CCOC(=O)N1CCN(/[N+]([O-])=N/OCOC)CC1	·	·	·	·	0.8	-6.7
Cc1cc2ccccc2c[n+]1C1CCCCC1	·	·	·	·	0.1	·
C#CCN(C1CCCC1)S(=O)(=O)C=C	·	·	·	·	-0.6	·
COc1ccc(-c2csc3nc(C)nc(N4CCCCC4)c23)cc1OC	8.5%	-1.0%	-4.5%	28.2µM*	1.1	6.4
COc1cc(C=C2Cc3ccccc3C2=O)cc(OC)c1OC	-5.2%	-14.1%	-7.2%	6.7%	-1.3	·
COc1ccc(/C=N/NC(=O)c2cc(O)c(O)c(O)c2)cc1Cn1cc([N+](=O)[O-])cn1	1.3%	3.1%	31.6µM*	-5.5%	0.8	?
Cc1cc(N(C)C)c(C)cc1/C=C/c1ccnc2ccccc12	·	·	·	·	13.9	·
SMILES	EPAC2 ag	EPAC1 ag	EPAC1 antag	EPAC2 antagonist	TRPML1 agonist	TRPML1 blocker
O=C(NC1CCCCC1)[C@@H]1CC=C[C@@H]2CCN(Cc3ccc(Cl)c(Cl)c3)C(=O)[C@@H]21	·	·	·	·	-0.6	·
O=C(Nc1ccccc1Cc1ccccc1)c1ccccc1NS(=O)(=O)c1ccc(Cl)s1	12.5%	11.3%	-31.3%	31.6µM*	0.4	8.6
CC(=O)C1(O)Cc2c(O)c3c(c(O)c2C(OC2CC(N)C(O)C(C)O2)C1)C(=O)c1c(O)cccc1C3=O (configuration not stated)	·	·	·	·	9.8	·
CCCCN(C(=O)c1ccc(S(=O)(=O)N(C)C)cc1)c1ccccc1	3.4%	8.5%	-16.9%	-0.3%	81.4*	-11.6
CCc1nc(=O)c(-c2ccccc2)c(C)n1-c1ccccc1	17.5%	-1.3%	2.3%	3.4%	1.6	-53.3*
C=CCn1c(-c2ccc(S(=O)(=O)N3CCOCC3)cc2)csc1=Nc1ccccc1	7.94µM*	1.6%	6.4%	0.0%	-1.2	13.0
CCC(=O)NC(c1cccs1)c1cc(Cl)c2ccccc2c1O (configuration not stated)	22.0%	3.7%	-24.1%	79.4µM*	·	·
CN(C)c1nc(OCCNC(=O)Nc2ccccc2)nc(N2CCCCC2)n1	-7.0%	-0.2%	-23.6%	-8.8%	0.3	2.1
COC(=O)c1ccccc1NC1=C/C(=N\S(=O)(=O)c2cccs2)c2ccccc2C1=O	7.9%	-1.4%	-1.5%	3.5%	1.9	11.4
C=CC[n+]1cccc2cccc(O)c21	·	·	·	·	3.0	·
COc1cc2nc(N3CCCCC3)nc(NC(C)C)c2cc1OC	·	·	·	·	-0.6	·
O=C(O)COc1ccccc1/C=N/Nc1ccc(S(=O)(=O)Nc2ccc(Cl)cc2)cc1[N+](=O)[O-]	-6.5%	?	22.4µM*	0.6%	1.8	12.2
Cc1ccc2nc(/C(C#N)=C\c3ccc(N4CCOCC4)o3)[nH]c2c1	39.8µM*	?	41.4%	16.7%	?	23.5
CC1CCN(c2ccc(NC(=O)Cc3ccccc3)cc2)CC1	3.1%	-1.8%	-4.8%	0.6%	-0.2	-50.9*
CCC1(C)CC(=O)c2c(ccc3oc(C(=O)NCc4ccccc4)c(C)c23)O1 (configuration not stated)	·	·	·	·	50.4*	-15.8
CCOC(=O)c1ccc(-c2ccc(/C=C(\C#N)c3nc4ccc(C)cc4[nH]3)o2)cc1	·	·	·	·	50.7*	-28.6

Bioassay records as filed in PubChem BioAssay.
